PubChem BioAssay AID1159580 (chemical genetic matrix, 2015)
About 2,000 (36%) of roughly 5,500 compounds were called active. Not shown: some 18% with an inconclusive outcome. Cut-off read from the data, not from the text of the source: active = normalized growth mostly below about 0.91 (no sharp cut-off); inconclusive = no clear call, values can overlap the other calls; inactive = mostly above about 0.92. The list shows a part of the results.

Assay: chemical genetic growth profiling, strain panel (AID 1159580);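 note: tested at 20 µM; growth read once vehicle control cultures reached saturation at 30 °C; 1 = growth at the plate median or of vehicle wells; lower values mean less growth of the strain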
Settings: growth OD

Measured: normalized growth

CN(C)C(=O)Nc1ccc(Cl)c(Cl)c1
inactive: S. cerevisiae deletion strains, locus YJR075W, strain HOC1, hits give low values 0.958 | S. cerevisiae deletion strains, locus YKL009W, strain mrt4, hits give low values 0.97 | S. cerevisiae deletion strains, locus YKL068W, hits give low values 1 | S. cerevisiae deletion strains, locus YKL085W, strain MDH1 (second series), hits give low values 1 | S. cerevisiae deletion strains, locus YKL085W, strain MDH1, hits give low values 1 | S. cerevisiae deletion strains, locus YKL160W, strain elf1, hits give low values 0.955 | S. cerevisiae deletion strains, locus YKL190W, strain CNB1, hits give low values 0.996 | S. cerevisiae deletion strains, locus YKR001C, strain vps1, hits give low values 0.984 | S. cerevisiae deletion strains, locus YKR026C, strain gcn3, hits give low values 0.993 | S. cerevisiae deletion strains, locus YKR091W, strain srl3, hits give low values 0.982 | S. cerevisiae deletion strains, locus YLL001W, strain dnm1, hits give low values 0.901 | S. cerevisiae deletion strains, locus YLL026W, hits give low values 0.991 | S. cerevisiae deletion strains, locus YLL041C, strain sdh2, hits give low values 0.994 | S. cerevisiae deletion strains, locus YLR027C, strain aat2, hits give low values 0.969 | S. cerevisiae deletion strains, locus YLR039C, strain RIC1, hits give low values 1.04 | S. cerevisiae deletion strains, locus YLR058C, strain SHM2, hits give low values 0.991 | S. cerevisiae deletion strains, locus YLR102C, strain apc9, hits give low values 1 | S. cerevisiae deletion strains, locus YLR113W, strain HOG1, hits give low values 0.909 | S. cerevisiae deletion strains, locus YLR221C, strain rsa3, hits give low values 0.963 | S. cerevisiae deletion strains, locus YLR258W, strain gsy2, hits give low values 0.984 | S. cerevisiae deletion strains, locus YLR262C, strain YPT6 (second series), hits give low values 0.996 | S. cerevisiae deletion strains, locus YLR262C, strain YPT6, hits give low values 1.01 | S. cerevisiae deletion strains, locus YLR268W, strain sec22, hits give low values 0.988 | S. cerevisiae deletion strains, locus YLR320W, strain mms22, hits give low values 0.98 | S. cerevisiae deletion strains, locus YLR330W, strain CHS5, hits give low values 0.994 | S. cerevisiae deletion strains, locus YLR342W, strain FKS1 (second series), hits give low values 0.983 | S. cerevisiae deletion strains, locus YLR342W, strain FKS1, hits give low values 0.985 | S. cerevisiae deletion strains, locus YLR357W, strain rsc2, hits give low values 0.969 | S. cerevisiae deletion strains, locus YLR370C, strain arc18, hits give low values 0.965 | S. cerevisiae deletion strains, locus YLR371W, strain rom2, hits give low values 1 | S. cerevisiae deletion strains, locus YLR384C, strain iki3, hits give low values 1.01 | S. cerevisiae deletion strains, locus YLR418C, strain cdc73, hits give low values 0.85 | S. cerevisiae deletion strains, locus YML016C, strain PPZ1, hits give low values 0.993 | S. cerevisiae deletion strains, locus YML032C, strain rad52, hits give low values 0.994 | S. cerevisiae deletion strains, locus YML120C, strain ndi1, hits give low values 0.985 | S. cerevisiae deletion strains, locus YML124C, strain tub3, hits give low values 1 | S. cerevisiae deletion strains, locus YMR058W, strain fet3, hits give low values 0.992 | S. cerevisiae deletion strains, locus YMR078C, strain ctf18, hits give low values 0.999 | S. cerevisiae deletion strains, locus YMR125W, strain sto1, hits give low values 1.04 | S. cerevisiae deletion strains, locus YMR129W, hits give low values 0.991 | S. cerevisiae deletion strains, locus YMR205C, strain PFK2, hits give low values 0.917 | S. cerevisiae deletion strains, locus YMR223W, strain ubp8, hits give low values 0.987 | S. cerevisiae deletion strains, locus YMR231W, strain pep5, hits give low values 1 | S. cerevisiae deletion strains, locus YMR263W, strain SAP30, hits give low values 0.956 | S. cerevisiae deletion strains, locus YMR307W, strain GAS1, hits give low values 0.812 | S. cerevisiae deletion strains, locus YNL067W, strain RPL9B, hits give low values 0.986 | S. cerevisiae deletion strains, locus YNL071W, strain lat1, hits give low values 0.982 | S. cerevisiae deletion strains, locus YNL128W, strain TEP1, hits give low values 0.993 | S. cerevisiae deletion strains, locus YNL153C, strain GIM3, hits give low values 0.996 | S. cerevisiae deletion strains, locus YNL183C, strain NPR1, hits give low values 0.939 | S. cerevisiae deletion strains, locus YNL209W, strain ssb2, hits give low values 0.972 | S. cerevisiae deletion strains, locus YNL233W, strain BNI4, hits give low values 0.97 | S. cerevisiae deletion strains, locus YNL248C, strain rpa49, hits give low values 1.02 | S. cerevisiae deletion strains, locus YNL250W, strain rad50, hits give low values 1.01 | S. cerevisiae deletion strains, locus YNL271C, strain bni1, hits give low values 1 | S. cerevisiae deletion strains, locus YNL298W, strain CLA4, hits give low values 0.998 | S. cerevisiae deletion strains, locus YNL307C, strain MCK1, hits give low values 0.935 | S. cerevisiae deletion strains, locus YNL322C, strain KRE1 (second series), hits give low values 0.969 | S. cerevisiae deletion strains, locus YNL322C, strain KRE1, hits give low values 1 | S. cerevisiae deletion strains, locus YNR049C, strain mso1, hits give low values 0.987 | S. cerevisiae deletion strains, locus YNR052C, strain pop2, hits give low values 1.03 | S. cerevisiae deletion strains, locus YOL006C, strain TOP1, hits give low values 0.862 | S. cerevisiae deletion strains, locus YOL012C, strain htz1 1.04 | S. cerevisiae deletion strains, locus YOL147C, strain pex11, hits give low values 1 | S. cerevisiae deletion strains, locus YOR001W, strain rrp6, hits give low values 1 | S. cerevisiae deletion strains, locus YOR061W, strain CKA2, hits give low values 1 | S. cerevisiae deletion strains, locus YOR069W, strain VPS5, hits give low values 1 | S. cerevisiae deletion strains, locus YOR070C, strain gyp1, hits give low values 0.997 | S. cerevisiae deletion strains, locus YOR080W, strain dia2, hits give low values 1.01 | S. cerevisiae deletion strains, locus YOR083W, strain WHI5, hits give low values 0.927 | S. cerevisiae deletion strains, locus YOR106W, strain vam3, hits give low values 0.919 | S. cerevisiae deletion strains, locus YOR136W, strain idh2, hits give low values 0.997 | S. cerevisiae deletion strains, locus YOR144C, strain elg1, hits give low values 1.01 | S. cerevisiae deletion strains, locus YOR184W, strain ser1, hits give low values 0.929 | S. cerevisiae deletion strains, locus YOR231W, strain MKK1, hits give low values 0.991 | S. cerevisiae deletion strains, locus YOR265W, strain rbl2, hits give low values 0.992 | S. cerevisiae deletion strains, locus YOR270C, strain vph1, hits give low values 0.925 | S. cerevisiae deletion strains, locus YOR290C, strain snf2, hits give low values 0.926 | S. cerevisiae deletion strains, locus YOR316C, strain cot1, hits give low values 1 | S. cerevisiae deletion strains, locus YPL051W, strain arl3, hits give low values 0.956 | S. cerevisiae deletion strains, locus YPL055C, strain LGE1, hits give low values 0.95 | S. cerevisiae deletion strains, locus YPL078C, strain atp4, hits give low values 0.988 | S. cerevisiae deletion strains, locus YPL106C, strain sse1, hits give low values 0.981 | S. cerevisiae deletion strains, locus YPL240C, strain hsp82, hits give low values 0.982 | S. cerevisiae deletion strains, locus YPL241C, strain CIN2, hits give low values 1 | S. cerevisiae deletion strains, locus YPL256C, strain CLN2, hits give low values 0.975 | S. cerevisiae deletion strains, locus YPR119W, strain clb2, hits give low values 0.996 | S. cerevisiae deletion strains, locus YPR141C, strain kar3, hits give low values 1 | S. cerevisiae deletion strains, locus YPR163C, strain tif3, hits give low values 1 | S. cerevisiae deletion strains, locus YPR167C, strain met16, hits give low values 0.999 | S. cerevisiae deletion strains, strain wtn01, hits give low values 0.994 | S. cerevisiae strains, strain wild type, hits give low values 0.995
